Measured values as given in PubChem BioAssay (Tox21).
Where “and” joins values, the source holds several entries; their conditions need not be identical. Identical values can stand only once. Inconclusive results are not listed. Entries that show only a call come without a potency. Calls of active or inactive are those of the source. Unless noted, calls come from the whole dose curve; as a rule, active = well fitted curve in the direction sought with a large enough effect in the repeat runs; inconclusive = weak or mixed curves; inactive = no such curve, though single readings can be large; an effect the other way counts as inactive or inconclusive.

Experiments:
[1] = qHTS assay to identify small molecule agonists of the NFkB signaling pathway - cell viability counter screen (AID 1159515; calls by dose curve; note: nearly all actives have a fitted effect of over 55% in size; note: potency is the fitted concentration of half-maximal effect); conditions: NFkB-bla ME-180 viability, CellTiter-Glo luminescence, 5 h; series mostly up to 61 µM
How it was run: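 Plate 2,000 NFkB-bla ME-180 cells/well; incubate overnight. Add compounds, 5 hr at 37 C. Add FRET substrate, 1.5 hr RT. Add CellTiter-Glo, 30 min RT; read luminescence.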

[2] = qHTS assay to identify small molecule agonists of the endoplasmic reticulum stress response signaling pathway - cell viability counter screen (AID 1159517; calls by dose curve; note: nearly all actives have a fitted effect of over 50% in size; note: potency is the fitted concentration of half-maximal effect); conditions: ESRE-bla HeLa viability, CellTiter-Glo luminescence, 5 h; series mostly up to 61 µM
How it was run: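 Cytotoxicity of test compounds toward ESRE-bla HeLa cells was assessed after 5 hr exposure. The luminescent CellTiter-Glo signal was measured 30 min after reagent addition.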

[3] = qHTS assay to identify small molecule antagonists of the retinoid-related orphan receptor gamma (ROR-gamma) signaling pathway - cell viability counter screen (AID 1159520); conditions: Tet-on RORgamma CHO cells viability, ATP luminescence, 16 h; series mostly up to 92.4 µM; note: nearly all actives have a fitted effect of over 50% in size; note: potency is the fitted concentration of half-maximal effect
How it was run: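 Tet-on ROR gamma CHO cells (1,000/well) were plated 4 hr, given compounds in DMSO for 2 hr at 37 C, then induced with 1 uM final doxycycline for 16 hr. Viability was read as ATP by CellTiter-Glo luminescence after 30 min.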

[4] = qHTS assay to identify small molecule agonists of the AP-1 signaling pathway - cell viability counter screen (AID 1159525; calls by dose curve; note: nearly all actives have a fitted effect of over 55% in size; note: potency is the fitted concentration of half-maximal effect); conditions: ME-180 AP-1-bla cells viability, ATP luminescence, 5 h; series mostly up to 76.8 µM
How it was run: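 Each titration point was normalised to DMSO and tetra n-octyl ammonium bromide controls. The read was Cell Titer Glo luminescence after 30 min at RT, following 5 h compound exposure of ME-180 AP-1-bla cells at 37 °C.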

[5] = qHTS assay to identify small molecule agonists of the AP-1 signaling pathway (AID 1159526; calls by dose curve); conditions: ME-180 (cervical carcinoma) AP-1-bla reporter, beta-lactamase FRET ratio, 5 h; series mostly up to 76.8 µM
[6] = molecular target: Retinoic acid receptor RXR-alpha (Homo sapiens) (UniProt P19793); assay: qHTS assay to identify small molecule agonists of the RXR signaling pathway (AID 1159527; calls by dose curve; note: nearly all actives have a fitted effect of over 35% in size); conditions: HEK293T RXRa-UAS-bla, beta-lactamase ratio, 16 h; series mostly up to 76.8 µM
How it was run: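 Compounds in DMSO were added to RXR-alpha-UAS-bla HEK 293T cells kept in 2% charcoal-stripped serum, and incubated 16 hr at 37 C with 5% CO2. Reporter signal came from a 2 hr B/G FRET substrate step.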

[7] = qHTS assay to identify small molecule agonists of the RXR signaling pathway - cell viability counter screen (AID 1159529); conditions: RXR-alpha-bla HEK293T viability, CellTiter-Glo, 16 h; series mostly up to 76.8 µM; note: nearly all actives have a fitted effect of over 50% in size; note: potency is the fitted concentration of half-maximal effect
How it was run: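 Counter screen: CellTiter-Glo luminescence. Cells: RXR-alpha-UAS-bla HEK 293T. Medium: 2% charcoal-stripped FBS. Treatment: 16 h, 37 C. Reagent incubation: 30 min, RT.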

[8] = qHTS assay to identify small molecule antagonists of the vitamin D receptor (VDR) signaling pathway - cell viability counter screen (AID 743225); conditions: VDR-bla HEK293T viability, CellTiter-Glo luminescence, 16 h; series mostly up to 61 µM; note: nearly all actives have a fitted effect of over 50% in size; note: potency is the fitted concentration of half-maximal effect
How it was run: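 Same-well multiplex: following 16 h treatment of HEK 293T cells carrying a UAS-driven beta-lactamase reporter with compound and agonist (3 nM final), and a 2 h FRET substrate step, CellTiter-Glo was added and luminescence read after 30 min.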

[9] = molecular target: Nuclear receptor ROR-gamma (Homo sapiens) (UniProt P51449); assay: qHTS assay to identify small molecule antagonists of the retinoid-related orphan receptor gamma (ROR-gamma) signaling pathway (AID 1159521; note: nearly all actives have a fitted effect of over 50% in size; note: potency is the fitted concentration of half-maximal effect); conditions: Tet-on RORgamma CHO cells, RORE-luciferase, 16 h; series mostly up to 92.4 µM
How it was run: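 Inducible-expression reporter assay: doxycycline (1 uM final) switched on RORγ in CHO cells bearing a ROR response element-luciferase construct, with test compounds present from 2 h beforehand. Decreased luminescence after 16 h defined antagonist activity.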

Sequence of Retinoic acid receptor RXR-alpha (Homo sapiens) (P19793 whole entry, looked up): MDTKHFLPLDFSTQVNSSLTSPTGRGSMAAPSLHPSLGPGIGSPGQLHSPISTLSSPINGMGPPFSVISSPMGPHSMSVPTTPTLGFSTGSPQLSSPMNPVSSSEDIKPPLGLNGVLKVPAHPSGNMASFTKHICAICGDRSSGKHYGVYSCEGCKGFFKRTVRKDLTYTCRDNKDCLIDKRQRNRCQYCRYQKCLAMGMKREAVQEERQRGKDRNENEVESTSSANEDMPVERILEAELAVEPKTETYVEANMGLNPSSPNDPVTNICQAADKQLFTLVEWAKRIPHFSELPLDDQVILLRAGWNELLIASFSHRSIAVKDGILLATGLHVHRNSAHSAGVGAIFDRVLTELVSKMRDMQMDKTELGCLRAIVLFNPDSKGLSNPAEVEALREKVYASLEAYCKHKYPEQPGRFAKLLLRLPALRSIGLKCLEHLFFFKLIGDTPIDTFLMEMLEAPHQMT

SMILES | Potency [1] | Potency [2] | Potency [3] | Potency [4] | Potency [5] | outcome [6] | Potency [7] | Potency [8] | Potency [9]
CCCCCCCCCCCCCCC(Br)C(=O)O (centres undefined) | 54.9 µM (active) | 38.9 µM (active) | inactive | inactive | inactive | inactive |  |  | 
CC1(C)[C@H](C(=O)O[C@H](C#N)c2cccc(Oc3ccccc3)c2)[C@@H]1/C=C(\Cl)C(F)(F)F | inactive | inactive | inactive | inactive | inactive |  | inactive |  | 
CC(=O)[O-].CC(=O)[O-].[Hg+2] | 0.871 µM (active) | 0.776 µM (active) | 1.22 µM (active) | 3.89 µM (active) |  |  | 2.75 µM (active) | 3.09 µM (active) | 
O=S(=O)(c1ccc(Cl)cc1)c1ccc(Cl)cc1 | inactive | inactive | inactive | inactive |  |  | inactive | inactive | 
Nc1ccc(Cc2ccc(N)c(Cl)c2)cc1Cl | inactive | inactive | inactive |  |  |  |  |  | inactive
c1ccc2c(c1)[nH]c1cnccc12 | inactive | inactive | inactive | inactive |  | inactive | inactive | inactive | 
CC(C)[C@H](C(=O)OC(C#N)c1cccc(Oc2ccccc2)c1)c1ccc(OC(F)F)cc1 (some centres undefined) | inactive | inactive | inactive | inactive |  | inactive | inactive | inactive | 
O=[N+]([O-])c1ccc2ccc3cccc4ccc1c2c34 | inactive | inactive |  | inactive | inactive |  |  | inactive | inactive
O=C(CCl)Nc1ccccc1 | inactive | inactive | 27.3 µM (active) |  |  |  | inactive | 49 µM (active) | 21.7 µM (active)
S=C=Nc1cccc2ccccc12 | 21.7 µM (active) | 19.3 µM (active) | inactive | 24.3 µM (active) |  |  |  | inactive | 
CCCCCCCCCCCCCCCCCCn1cc[n+](C)c1 | 48.7 µM (active) |  | 60.8 µM (active) | inactive | inactive |  | 10.9 µM (active) | 19.4 µM (active) | 3.05 µM (active)
COc1ccc(OC)c(CC(C)N)c1 (centres undefined) | inactive |  | inactive | inactive | inactive | inactive | inactive | inactive | inactive
CCCCCCCCCC[N+](C)(C)CCCCCCCCCC | 54.9 µM (active) | 54.9 µM (active) |  | 34.7 µM (active) |  |  | 15.5 µM (active) | 15.5 µM (active) | 21.7 µM (active)
C[C@H]1O[C@@H](O[C@H]2[C@@H](O)C[C@H](O[C@H]3[C@@H](O)C[C@H](O[C@H]4CC[C@@]5(C)[C@H](CC[C@@H]6[C@@H]5CC[C@]5(C)[C@@H](C7=CC(=O)OC7)CC[C@]65O)C4)O[C@@H]3C)O[C@@H]2C)C[C@H](O)[C@@H]1O | 0.124 µM (active) |  | inactive |  |  |  | 0.0621 µM (active) | 8.8 nM (active) and 84.9 nM (active) | 5.48 µM (active) and 16.8 µM (active)
CC[C@H](C)[C@H]1O[C@]2(C=C[C@@H]1C)C[C@@H]1C[C@@H](C/C=C(\C)[C@@H](O[C@H]3C[C@H](OC)[C@@H](O[C@H]4C[C@H](OC)[C@@H](O)[C@H](C)O4)[C@H](C)O3)[C@@H](C)/C=C/C=C3\CO[C@@H]4[C@H](O)C(C)=C[C@@H](C(=O)O1)[C@]34O)O2 | 28.9 µM (active) |  | 25.6 µM (active) | 23 µM (active) |  |  | 16.3 µM (active) | 11.5 µM (active) | 
COc1cc(C=O)cc2c1[C@H](COC(N)=O)[C@]1(OC(C)=O)ON2C[C@H]2[C@@H]1N2C(C)=O | inactive |  | inactive | inactive | inactive |  | inactive | inactive | 
O=c1ssc(Cl)c1Cl | 27.5 µM (active) |  | 15.4 µM (active) |  |  |  | inactive |  | 17.2 µM (active)
CCCCN(CCCC)C(=S)[S-].CCCCN(CCCC)C(=S)[S-].[Zn+2] | inactive |  | inactive |  |  |  | 4.36 µM (active) | 11 µM (active) | 13.7 µM (active)
CCCSP(=O)(OCC)SCCC | inactive |  | inactive | inactive | inactive |  | inactive |  | inactive
COC12CC[C@@]3(C[C@@H]1C(C)(O)C(C)(C)C)[C@H]1Cc4ccc(O)c5c4[C@@]3(CCN1CC1CC1)[C@H]2O5 (some centres undefined) | 54.6 µM (active) |  | 60.7 µM (active) | 54.6 µM (active) |  |  | 21.7 µM (active) | inactive | 54.1 µM (active)
Cc1ccc(OP(=O)(Oc2ccccc2)Oc2ccccc2)cc1 | inactive |  | inactive | inactive | inactive |  | inactive | inactive | 
C[C@H]1CC[C@@H]2[C@@H](C)[C@H]3[C@H](C[C@H]4[C@@H]5CC=C6CC(O[C@@H]7O[C@H](CO)[C@H](O)[C@H](O[C@@H]8O[C@H](CO)[C@@H](O)[C@H](O)[C@H]8O)[C@H]7O[C@H]7O[C@@H](C)[C@H](O)[C@@H](O)[C@H]7O)CC[C@]6(C)[C@H]5CC[C@]34C)N2C1 (some centres undefined) | 56.7 µM (active) |  | 28.2 µM (active) | 20.1 µM (active) |  |  | 14.3 µM (active) | inactive | inactive
Oc1ccc(C(=C(Cl)Cl)c2ccc(O)cc2)cc1 | inactive |  | inactive | inactive | inactive |  |  |  | 
CCN(CC)C(=S)[S-].CCN(CC)C(=S)[S-].[Zn+2] | 12.2 µM (active) |  | 5.4 µM (active) | 12.2 µM (active) |  |  | 1.72 µM (active) | 3.06 µM (active) | 0.856 µM (active)
N#CSCSC#N | 25.1 µM (active) |  | 15.7 µM (active) and 4.28 µM (active) | 25.1 µM (active) and 21.7 µM (active) |  |  | 17.8 µM (active) and 17.2 µM (active) | 50.1 µM (active) and 34.3 µM (active) | 12.1 µM (active)
CCN(CC)c1c([N+](=O)[O-])cc(C(F)(F)F)c(N)c1[N+](=O)[O-] | inactive |  | inactive |  |  |  |  | inactive | 27.3 µM (active)
